Screening data deposited in PubChem BioAssay by The Scripps Research Institute Molecular Screening Center.
TEAD-YAP block – TEAD-YAP interaction inhibition, primary screen, TEAD-YAP interaction inhibitor project, luminescence, HEK-TIYL cells; TEAD-Gal4/YAP UAS-luciferase luminescence; inhibition, % at 9.12 µM; 1.4% of 640,000 active; in the data active means inhibition above about 32%
GPR151 ag – activators of human GPR151, primary screen, cell-based, PathHunter beta-arrestin, luminescence | G-protein coupled receptor 151 (Homo sapiens), Q8TDV0 | PathHunter beta-arrestin GPR151 cells | activation, % at 11.2 µM | 1% of 650,000 active; in the data active means activation above about 4.9%
MITF primary – MITF inhibitors, primary screen, biochemical, AlphaScreen, human; 0.91% of 650,000 active; AID 1259374, 2018; Microphthalmia-associated transcription factor (Homo sapiens), O75030; inhibition, % at 2.6 µM; AlphaScreen MITF homodimerization, bead proximity signal; in the data active means inhibition above about 50%
Target sequence (O75030 whole entry, looked up): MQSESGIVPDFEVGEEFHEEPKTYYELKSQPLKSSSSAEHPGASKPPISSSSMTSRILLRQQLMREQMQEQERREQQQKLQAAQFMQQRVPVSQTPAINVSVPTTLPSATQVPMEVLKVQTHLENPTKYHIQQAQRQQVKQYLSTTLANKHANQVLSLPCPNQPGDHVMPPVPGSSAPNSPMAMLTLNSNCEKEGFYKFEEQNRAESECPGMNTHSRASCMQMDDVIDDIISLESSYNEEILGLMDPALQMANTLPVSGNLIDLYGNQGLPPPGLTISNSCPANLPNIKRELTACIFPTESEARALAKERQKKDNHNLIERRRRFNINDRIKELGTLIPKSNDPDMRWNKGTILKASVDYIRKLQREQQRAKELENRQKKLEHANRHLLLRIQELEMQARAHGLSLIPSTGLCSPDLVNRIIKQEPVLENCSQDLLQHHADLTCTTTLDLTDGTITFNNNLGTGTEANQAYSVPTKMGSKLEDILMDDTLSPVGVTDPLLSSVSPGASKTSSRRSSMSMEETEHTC
FBW7 activator – FBW7 E3 ligase activators, primary screen, biochemical, AlphaScreen, human; AID 1259310, 2017; 0.13% of 650,000 active; normalized activity (activation), % at 26.1 µM; F-box/WD repeat-containing protein 7 (Homo sapiens), Q969H0; AlphaScreen FBW7–phospho-cyclin E peptide binding, activator screen; in the data active means normalized activity above about 1.9%;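 further: purified mutant Fbw7 with reduced substrate affinity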
Numbers stand for hits; . = inactive. An excerpt weighted towards active compounds, which were near 3.5% of everything screened.

SMILES	TEAD-YAP block	GPR151 ag	MITF primary	FBW7 activator
CCOC(=O)c1c(N)sc(C(=O)Nc2ccc(C)c(Cl)c2)c1C	35	.	.	.
Cc1ccc(N/C(N)=N/c2nc(C)cc(C)n2)c(C)c1	.	.	.	.
O=C(CSc1cnc2ccccc2n1)c1ccc(F)cc1	49	.	.	.
COc1ccccc1C(CCN(Cc1ccc(Cl)cc1)C(=O)c1ccco1)c1ccc2c(c1)OCO2 (stereo not given)	.	.	.	.
CN(C)c1ccc(NC2=C([N+](=O)[O-])C(=O)c3ccccc32)cc1	.	.	86	.
CCOC(=O)CC1COCCN1Cc1cn[nH]c1-c1ccc(C)c(C)c1 (stereo not given)	.	.	.	.
CCCNc1nc(Nc2ccc(N3CCOCC3)cc2)nc2c1ncn2-c1ccsc1	47	.	.	.
COc1ccc(S(=O)(=O)N2CCN(c3cc(-n4ccnc4)ncn3)CC2)c(C)c1C	56	.	.	.
O=C(Nc1nc(-c2cccnc2)cs1)c1cccc(N2C(=O)CCC2=O)c1	.	.	.	.
CCN(CC)c1ccc(/C=N/NC(=O)c2cc(C)oc2C)c(O)c1	53	.	.	.
N#CCCN(C(=O)CCl)c1ccc(F)cc1	82	.	.	.
O=C(CN1CCN(C/C=C/c2ccccc2)CC1)NCCCc1ccccc1	.	.	.	.
COc1ccc(-c2csc(Nc3ccc(Oc4ccccc4)cc3)n2)cc1Br	.	.	.	.
Cc1[nH]n(-c2ccccc2)c(=O)c1C(=O)c1cccc(Br)c1	59	.	.	.
COc1cccc(-n2nc(C(=O)NCCc3ccc(OC)c(OC)c3)c3ccccc3c2=O)c1	35.8	.	.	.
O=C(CN1C(=O)/C(=C\c2ccccc2)Oc2ccccc21)NC1CCCCC1	.	.	.	.
COc1ccc(-n2ncc3c(Nc4ccccc4SC)ncnc32)cc1	55.3	.	.	.
NC(=O)c1ccccc1NC(=O)COC(=O)c1cc(Cl)nc(Cl)c1	.	.	.	.
Cc1cc(C)n(-c2nc(-c3ccc(Br)cc3)cs2)n1	.	.	.	.
COc1cccc(C(=O)Nc2ccc(N3CCCCC3=O)c(C)c2)c1	76	.	.	.
Cc1ccc(Nc2c([N+](=O)[O-])sc3ccccc23)cc1	48.4	.	.	.
O=C1ON=C(c2ccccc2)/C1=C\c1ccccc1OCc1ccc(Cl)cc1	.	.	68	.
COCCOC(=O)C1=C(C)NC(C)=C(C#N)C1c1ccccc1OC(F)F (stereo not given)	.	.	.	.
O=C(Nc1cccc(Cl)c1)c1ccc(Cl)c([N+](=O)[O-])c1	45	.	.	.
CCNS(=O)(=O)c1cc(Cl)c(OC)cc1Cl	.	.	.	.
SMILES	TEAD-YAP block	GPR151 ag	MITF primary	FBW7 activator
CC1C(c2ccc3ccccc3n2)=CNc2ccccc21 (stereo not given)	41	.	.	.
O=C(CC1SC(=O)N(CC(=O)c2ccccc2)C1=O)Nc1ccc([N+](=O)[O-])cc1 (stereo not given)	.	.	.	.
CC1(C)C(=O)NCCN1C(=O)c1ccc(C(=O)c2ccccc2)cc1	38.6	.	.	.
NC(=O)c1ccc(NC(=O)CSc2nnc(-c3ccc(Cl)cc3)n2N)cc1	.	.	.	.
CC(C)CCN1CC[C@@H]2[C@H](CCCN2Cc2ccc(Sc3nncn3C)o2)C1	.	.	.	.
COc1cccc(NC(=O)CCc2c(C)nc3nc(CN)nn3c2C)c1	.	.	.	.
CC(=O)Nc1ccc(Nc2nc(-c3ccccc3)nc3c2ncn3-c2ccsc2)cc1	37	.	.	.
Cc1cc(Nc2ccc3c(c2)OCCO3)nc(-n2nc(C)cc2C)n1	87.5	.	.	.
N#CCCN(C(=O)CCl)c1ccccc1	65	.	.	.
Cn1c(NCc2ccncc2)nc2ccccc21	.	.	.	.
COCC(=O)N(C)C(Cc1ccc(F)cc1)C1CCN(C(=O)CCc2cccnc2)CC1 (stereo not given)	.	.	.	.
COC(=O)c1ccc2nc(-c3ccc(S(C)(=O)=O)cc3)cn2c1	.	.	.	.
O=S(=O)(Nc1ccc(Br)cc1)c1ccc2c(c1)OCCO2	.	.	.	.
c1ccc(-c2cc3ccccc3[nH]2)nc1	.	.	.	.
O=C(CN1CCC(c2nc3ccccc3[nH]2)CC1)Nc1ccccc1	.	.	.	.
